# High-throughput results (PubChem)
# ClpP mod: qHTS Assay for Activators of ClpP. Potency, µM (doses to about 57.5 µM), for the others: at the highest dose activity change, negative = active. purified B. subtilis ClpP, FRET peptide cleavage, 20 min. AID 651965, 2013. 340,000 compounds, 1.9% hits; active = well fitted falling curve with a large enough effect; inconclusive = small, poorly fitted or top-dose-only effect; inactive = no such curve, though single readings can be large or run the other way; note: the source files actives as falling curves though it sought activators and does not explain the sign; nearly all actives have a fitted effect of over 65% in size
#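 ClpP 10 microg/mL final, pH 8 Tris/KCl buffer with BSA, glycerol, Tween-20; compound pinned in; FRET-FV substrate; RT 20 min; Ex320/Em430; ΔFRET vs ADEP 5.8 microM, DMSO, no enzyme.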
# Rango complex inh: qHTS Assay for Inhibitors of Rango (Ran-regulated importin-beta cargo) - Importin beta complex formation | Rango CFP/YFP FRET sensor + importin beta, 45 min | Potency, µM (doses to about 92.2 µM), for the others: at the top dose inhibition of complex formation | 340,000 compounds, 0.031% hits | AID 540263, 2011; calls by dose curve;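 note: 0% = DMSO wells and 100% = buffer wells lacking importin beta; nearly all actives have a fitted effect of over 15% in size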
#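 Inhibition scored from the CFP 486 nm/YFP 530 nm FRET ratio 45 min after adding 0.125 microM importin beta to 50 nM Rango biosensor preincubated 5 min with compound (room temperature, PBS with DTT, Tween-20, BSA). No-importin wells as positive control.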
# Rango dissoc inh: qHTS Assay for Inhibitors of RanGTP induced Rango (Ran-regulated importin-beta cargo) - Importin beta complex dissociation; Snurportin-1 (Homo sapiens) + GTP-binding nuclear protein Ran (Homo sapiens) + Importin …; Biochemical FRET Rango-importin beta, RanGTP-induced dissociation; Potency, µM (titrated, usually from 46.1 µM), without a hit: at the top dose activity change, negative = inhibition; 340,000 compounds, 0.071% hits; AID 540253, 2011; calls by dose curve; note: % of control where 0% means no effect; nearly all actives have a fitted effect of over 45% in size
#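 FRET read at 45 min, room temperature: inhibitors block the CFP/YFP signal rise when RanGTP (0.6 uM Ran, 2 mM GTP, 0.2 uM RCC1) frees Rango (0.1 uM) from importin beta (0.25 uM). Pre-read after 5 min compound exposure flags interference.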
# TDP1 block: qHTS Assay for Inhibitors of Tyrosyl-DNA Phosphodiesterase (TDP1) | Tyrosyl-DNA phosphodiesterase 1 (Homo sapiens), Q9NUW8 | recombinant TDP1, AlphaScreen DNA substrate cleavage | Potency, µM (titrated, usually from 130 µM), for the others: top-dose activity change, negative = inhibition, hits mostly inhibitors | 350,000 compounds, 0.28% hits | AID 485290, 2010; note: % is set by controls: 0 for no effect and ±100 for the full control effect; nearly all actives have a fitted effect of over 40% in size
#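 Recombinant E. coli-expressed Tdp1 (1 nM) preincubated with compound 15 min at RT, then 5'-biotin/3'-phosphotyrosine-FITC DNA substrate (15 nM) added for 5 min. AlphaScreen beads (10 ug/ml) added, 10 min RT; tyrosine-FITC cleavage read as signal loss.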
# PTAP TSG101 blk: qHTS Assay for Iinhibitors of HIV-1 Budding by Blocking the Interaction of PTAP/TSG101; Potency, µM (series often up to 115 µM), for the others: at the highest dose activity change, negative = inhibition, usual class: inhibitors; 340,000 tested, under 10 active; Fluorescence polarization, FITC-PTAP peptide / Tsg101 binding; active = well fitted inhibition curve with a large enough effect in the main read-out, with a control signal flat, not every such curve was filed as active; inconclusive = small, poorly fitted or top-dose-only effect, or effect the other way, or a change in a side signal; inactive = no such curve, though single readings can be large or run the other way; note: % of control where 0% means no effect
#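 Compounds were pin-transferred onto Tsg101 binding domain (10 uM final) in HEPES pH 7.5 buffer, then FITC-PTAP peptide was added at 50 nM final. After 20 min at RT, polarization reported peptide displacement across a qHTS concentration series.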
# ALOX12 inh: Primary qHTS assay for inhibitors of human arachidonate 12S-lipoxygenase (ALOX12): Round 2. Potency, µM (doses to about 108 µM), without a hit: top-dose activity change, negative = inhibition, hits mostly inhibitors. purified 12hLO, xylenol orange hydroperoxide absorbance. AID 1671190, 2021. Polyunsaturated fatty acid lipoxygenase ALOX12 (Homo sapiens), P18054. 580,000 compounds, 1.1% hits; note: % is set by controls: 0 for no effect and ±100 for the full control effect
# Target sequence (P18054 whole entry, looked up): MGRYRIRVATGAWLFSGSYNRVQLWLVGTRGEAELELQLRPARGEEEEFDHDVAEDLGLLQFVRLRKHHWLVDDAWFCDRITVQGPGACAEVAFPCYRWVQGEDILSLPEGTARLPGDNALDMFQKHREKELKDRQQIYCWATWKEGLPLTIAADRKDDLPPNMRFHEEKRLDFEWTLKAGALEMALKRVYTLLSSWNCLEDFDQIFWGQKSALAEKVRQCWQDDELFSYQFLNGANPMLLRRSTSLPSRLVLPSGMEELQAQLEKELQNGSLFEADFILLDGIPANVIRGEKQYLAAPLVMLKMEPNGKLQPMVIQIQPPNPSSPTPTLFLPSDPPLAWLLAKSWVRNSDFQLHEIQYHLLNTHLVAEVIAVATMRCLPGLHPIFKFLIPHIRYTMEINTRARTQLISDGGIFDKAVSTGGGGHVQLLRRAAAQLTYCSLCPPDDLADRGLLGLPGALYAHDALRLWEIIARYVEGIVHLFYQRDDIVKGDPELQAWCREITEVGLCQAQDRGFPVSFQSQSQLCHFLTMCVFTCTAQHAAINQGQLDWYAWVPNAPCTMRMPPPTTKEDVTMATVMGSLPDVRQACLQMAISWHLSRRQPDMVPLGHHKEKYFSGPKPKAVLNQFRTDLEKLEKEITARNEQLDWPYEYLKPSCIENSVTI
#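 Purified human 12hLO (150 nM final) in 25 mM Hepes, 0.01% Triton X-100, pH 7.0 was preincubated 15 min at room temperature with compound. Then 40 uM arachidonic acid was added, 30 min. Hydroperoxide was read by Fe-XO absorbance ratio 573/405 nm.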
# An asterisk follows results filed as active; ? = inconclusive; · = no result shown; ! = not active in a repeat; [ ] = another dose, or the depositor's remark. Shown are actives, neighbours in structure and some others; about 2.4% of the full set was active somewhere. Unless noted, calls come from the whole dose curve; as a rule, active = well fitted curve in the direction sought with a large enough effect; inconclusive = small, poorly fitted or top-dose-only effect, or another doubt; inactive = no such curve, though single readings can be large; an effect the other way counts as inactive or inconclusive. Potency is the fitted concentration of half-maximal effect.
SMILES,ClpP mod,Rango complex inh,Rango dissoc inh,TDP1 block,PTAP TSG101 blk,ALOX12 inh
COCCc1noc(C2Cc3ccccc3N2C(=O)Nc2ccc3c(c2)OCCO3)n1 (stereo not drawn),·,·,·,·,·,3%
Cc1cnc(C(=O)N2CC(F)(F)C[C@H]2c2nnc(C3CC3)o2)cn1,·,·,·,·,·,42%
CCC(=O)NCCC1CCN(C(=O)Nc2ccccc2F)CC1,·,·,·,·,·,15%
CN1CCN(CCc2noc(C3CCCCCN3C)n2)CC1 (stereo not drawn),·,·,·,·,·,51%
Cc1c(C)n(-c2ccc(Cl)cc2)c2ncn(CC(=O)NC(C)c3ccccc3)c(=O)c12 (stereo not drawn),·,·,·,·,·,25µM*
Cc1ccc(C)c(NC(=O)C2=Cc3sc4c(c3CS2)CCCC4)c1,·,·,·,·,·,18µM*
Cc1ccc(C(=O)O)cc1NC(=S)NC(=O)c1ccc([N+](=O)[O-])c(C)c1,-1%,-3%,11%,5%,-5%,20µM*
Cc1ccc(NC(=O)c2cc(-c3ccccn3)nc3ccccc23)c(O)c1,·,·,·,·,·,-11%
Cc1cc(C)cc(NC(=O)c2ccc(NC(=O)C3C4CC5OC(=O)C3C5C4)cc2)c1 (stereo not drawn),32µM*,2%,1%,0%,-1%,0%
O=C1C(=Cc2cccc(O)c2O)SC(=S)N1CCCN1CCOCC1,-1%,·,·,·,·,6.3µM*
COc1ccc2c(c1)-c1nc(NC(=O)c3ccccc3F)sc1CC2,35µM*,·,·,-3%,·,?
CC(Oc1ccc(Cl)cc1)C(=O)NNC(=S)NC(=O)c1ccco1 (stereo not drawn),-2%,0%,14%,9%,0%,45µM*
Cc1cc(-c2csc(Nc3ccccn3)n2)ccc1F,-2%,3%,3%,·,2%,?
COC[C@@H]1CN(C(=O)CCc2ccc(OC)cc2)C[C@H]1C(N)=O,·,·,·,·,·,3%
Cc1cc(C(=O)NCCCn2ccnc2)sc1-c1ccccc1,22µM*,0%,24%,6%,-1%,-5%
O=C(CSCc1c(Cl)cccc1Cl)Nc1ccc2c(c1)OCCO2,16µM*,2%,1%,5%,-1%,-6%
CCOC(=O)c1ccc2cccc(C)n2c1=O,-1%,?,12µM*[inhibitor],1%,-1%,·
O=C(COC(=O)c1cc2c(s1)CCC2)Nc1ccc(F)cc1,·,?,14%,35µM*,-1%,?
N#C/C(=C(/O)CCl)c1nc2c(s1)CCc1ccccc1-2,-2%,0%,3%,11%,1%,16µM*
CC1Cc2ccccc2N1S(=O)(=O)c1cccc(Br)c1 (stereo not drawn),·,·,·,·,·,0%
CCC(C)NC(=O)c1nn(-c2ccc(C)cc2)nc1CO (stereo not drawn),?,·,·,0%,·,-14%
COc1ccc(-c2nn(-c3ccccc3)cc2/C=N/NC(=O)c2ccc(Br)o2)cc1,32µM*,0%,0%,3%,-1%,-22%
CCOc1ccc(C(=O)OCC(=O)NCc2ccco2)cc1OCC,-4%,0%,0%,·,-2%,0%
O=C(c1c[nH]c2ccccc12)N1CCN(Cc2ccccc2)CC1,-2%,2%,31%,9%,-7%,-11%
COc1ccc2nc(C[C@@H]3C[C@@H](C(C)C)[C@H](CNC(=O)C4CCCCC4)C=C3C)[nH]c2c1,·,·,·,·,·,22%[176 µM]
SMILES,ClpP mod,Rango complex inh,Rango dissoc inh,TDP1 block,PTAP TSG101 blk,ALOX12 inh
Cc1cccc(-n2c(=O)[nH]c3c(C(N)=O)nc(C(C)C)nc32)c1,22µM*,-2%,-6%,5%,-8%,22%
C(=C\c1cccc2ccccc12)/c1nnc(-c2cccs2)o1,28µM*,?,-14%,·,-3%,6%
Cc1ccc(-c2nnc(C3CN(C(=O)c4cc(F)ccc4F)CC34CCOCC4)o2)cc1 (stereo not drawn),·,·,·,·,·,0%
CCOc1ccc2[nH]c3c(N4CCN(C(=O)c5ccco5)CC4)ncnc3c2c1,·,-2%,-18%,6%,0%,11%
Cc1nn(-c2ccc(Cl)nn2)c2c1C(c1ccc3nccnc3c1)CC(=O)N2 (stereo not drawn),·,·,·,·,·,-2%
CC1=CCC2C(=O)N(c3nc4ccccc4n3C)C(=O)C2C1 (stereo not drawn),1%,-2%,4%,40µM*,-5%,4%
Cn1cc(CN2C[C@H](C(=O)NCc3ccccc3)C[C@H]2c2cccc(C(F)(F)F)c2)cn1,·,·,·,·,·,53%
O=C(c1ccc(=O)oc1)N1CCN(c2ccc(F)cc2)CC1,32µM*,3%,-20%,-6%,-1%,-10%
COc1cccc(/C=N/n2nnnc2N)c1OCc1ccccc1Cl,?,-1%,?,-11%,-3%,0%
CCS(=O)(=O)N1CC2(CN(Cc3ccc4c(c3)OCO4)[C@@H](CO)c3[nH]c4cc(OC)ccc4c32)C1,·,·,·,·,·,14µM*
CN(c1ccccc1)c1ccc2nnc(-c3cc(C(=O)Nc4ccn(C)n4)ccn3)n2n1,·,·,·,·,·,16%[176 µM]
CN(C)Cc1cc(C(C)(C)C)c(O)c(C(C)(C)C)c1,-1%,-7%,2%,6%,-4%,0%
N#Cc1cccc(C(=O)N2CC(F)(F)C[C@H]2c2nc(C3CC3)no2)c1,·,·,·,·,·,48%
COc1ccc(-c2cc(-c3ccccc3)nc(SCC(=O)Nc3nccs3)c2C#N)cc1,28µM*,0%,-30%,3%,5%,-25%
COC(=O)Oc1ccc2c(=O)c(Oc3cccc(C)c3)coc2c1,·,·,·,·,·,3%
CCN(CC)Cc1c(O)ccc2c(=O)c(-c3ccc4c(c3)OCCO4)coc12,28µM*,6%,-2%,5%,0%,-5%
O=C(c1cccn2c(=O)c3cc(Cl)ccc3nc12)N1CCOCC1,18µM*,?,?,-1%,3%,-10%
Cc1ccc(-n2c(C3CCN(C(=O)COc4ccc(F)cc4)CC3)n[nH]c2=O)cc1,·,·,·,·,·,45µM*
Cc1ccc(C(C)NC(=O)C2CCCO2)cc1 (stereo not drawn),·,·,·,·,·,23%
